In PubChem BioAssay AID488857 (Sanford-Burnham Center for Chemical Genomics, 2010):
Among all 1,400 compounds or so, about 560 (40%) were called active. So high a share suggests a set chosen from earlier hits. This is one part of the list. A number with no mark means an inactive call.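 The calls were made as follows: active = mean inhibition over duplicate tests at 10 µM above 50%; inactive = the rest.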

assay: ASC/caspase-1 reporter retest in S. cerevisiae at one dose, specificity check for NALP1 project (AID 488857); settings: S. cerevisiae ASC/Caspase-1, beta-galactosidase luminescence, 24 h; at 10 µM; active compounds read high

| SMILES | inhibition |
| --- | --- |
| Cn1cccc1/C=N/N1CCN(Cc2ccc(Cl)cc2)CC1 | 51.9% (active) |
| CCC(=O)N1CCc2cc(S(=O)(=O)N3CCc4ccccc43)ccc21 | 37% |
| Cc1ccc(NC(=O)CN(C)C(=O)COc2cccc3cccnc23)cc1 | 21.4% |
| CCOC(=O)c1nc(C)sc1-c1ccnn1S(=O)(=O)c1ccc(C)cc1 | 45.4% |
| CCN(CC)c1ccc(/C=C2/SC(=O)N(C(C)C)C2=O)o1 | 71% (active) |
| O=c1ncn(-c2cccc(F)c2)c2ncccc12 | 35.6% |
| Cc1ccc(S(=O)(=O)NC2=NCN(CCOC(=O)c3ccc([N+](=O)[O-])cc3)CN2)cc1 | 14.1% |
| CC[n+]1c(/C=C/c2ccc(N(C)C)cc2)ccc2ccccc21 | 96.5% (active) |
| Cc1ccc(S(=O)(=O)c2nc(C)oc2NCc2ccccc2)cc1 | 34.9% |
| COc1ccc(CCNCc2ccc(OCc3ccccc3)cc2)cc1 | 80.8% (active) |
| COc1ccccc1OCCCCN1CCN(c2ccccc2OC)CC1 | 21.9% |
| O=C(O)c1ccc(S(=O)(=O)/N=C2\C=C(Nc3ccccc3F)C(=O)c3ccccc32)cc1 | 100% (active) |
| O=C(COC(=O)CCC1CCCCC1)Nc1ccc(OC(F)F)cc1 | 23.5% |
| COC(=O)/C=C\C(=O)Nc1cccc([N+](=O)[O-])c1 | 42.8% |
| CSc1ccc2c(c1)N(CCC1CCCCN1C)c1ccccc1S2 (configuration not stated) | 81.8% (active) |
| CNc1ccccc(-c2ccc3ccccc3n2)c1=O | 39.4% |
| C=CCNCCCCOc1ccc(Br)cc1C | 46.5% |
| CC(C)(C)OC(=O)NCCCCCc1nnc(SCc2ccccc2)o1 | 71.4% (active) |
| CSCCNC(C)=O | 17% |
| Cc1cc(N/N=C/c2ccccc2)nc(NCc2ccccc2)n1 | 68.2% (active) |
| Cc1nc(C)c(/C(O)=C/c2nc3ccccc3oc2=O)s1 | 44% |
| CCOP(=O)(C1=C(O)C(=O)C(C(C)(C)C)=CC1=O)c1ccccc1 (configuration not stated) | 38.8% |

| SMILES | inhibition |
| --- | --- |
| Nc1c(Cl)ncnc1N/N=C/c1ccccn1 | 85.2% (active) |
| COc1ccc(Cc2ccc(OC)c(N)c2)cc1N | 53.1% (active) |
| Cc1ccccc1N=C/C=C1\N(C)c2ccccc2C1(C)C | 42.5% |
| Cc1cc(Br)ccc1OCCCCN1CCC(C)CC1 | 60.4% (active) |
| CN(C)C(=N)c1n[nH]nc1SCc1ccccc1 | 27.9% |
| CN(C)S(=O)(=O)c1ccc(N2CCCC2)c(C(=O)Nc2nc3ccccc3s2)c1 | 42.1% |
| O=C1C2C(C(=O)N1/N=C/c1ccc([N+](=O)[O-])o1)C1C=CC2C12CC2 (configuration not stated) | 38.2% |
| CCCCOc1ccccc1NC(=O)c1ccco1 | 46.5% |
| COc1ccc(OC)c(NC(=O)c2sc3nc(Cc4ccccc4)cc(C(F)(F)F)c3c2N)c1 | 40.6% |
| COc1ccc(-c2nc3cnccn3c2Nc2ccc(C)cc2)cc1 | 37.3% |
| O=C(NC(Cc1c[nH]c2ccccc12)C(=O)O)/C(=C\c1ccc2c(c1)OCO2)NC(=O)c1ccccc1 (configuration not stated) | 28.8% |
| CCOC(=O)C1CCCN(C2CC(=O)N(c3cccc(C(F)(F)F)c3)C2=O)C1 (configuration not stated) | 42.8% |
| COc1cc(NC(C)CCCN)c2ncccc2c1Oc1ccccc1 (configuration not stated) | 29.6% |
| O=c1oc2ccccc2nc1/C=C(O)/C=C/c1ccc(F)cc1 | 47.2% |
| COc1ccc2cnn(-c3ccc(C)cc3)c(=O)c2c1OC | 44% |
| Fc1ccc(N2CCN(Cc3cnc(Oc4ccc(Br)cc4)s3)CC2)cc1 | 14.7% |
| CCN1/C(=C/C=C/C=C/c2sc3ccccc3[n+]2CC)Sc2ccccc21 | 41% |
| O=C1c2ccccc2C(Nc2ccc(Cl)cn2)N1Cc1ccccc1 (configuration not stated) | 52.1% (active) |
| CCn1c(SCC(=O)Nc2ccc3c(c2)OCO3)nnc1-c1cnccn1 | 30.1% |
| Nc1nc2ccc(Oc3ccccc3)cc2s1 | 96.2% (active) |
| CC(C)NC(=O)CCCOc1ccc(Cl)cc1Cl | 48.5% |
| Oc1c(CN2CCCCC2)cc(Br)c2cccnc12 | 49% |

| SMILES | inhibition |
| --- | --- |
| COc1cc(C=O)ccc1Oc1nnnn1-c1ccccc1 | 52.9% (active) |
| O=C(NC(CO)Cc1ccc([N+](=O)[O-])cc1)C(Cl)Cl (configuration not stated) | 34.8% |
| CCn1cc(C(=O)O)c(=O)c2cc(F)c(N3CCNCC3)cc21 | 30.4% |
| O=C(Cc1ccc(Cl)cc1)Oc1cccc2cccnc12 | 29.8% |
| O=C(COC(=O)c1ccc(-c2ccc([N+](=O)[O-])cc2)o1)NC(=O)NC1CCCCC1 | 46.6% |
| O=C(Nc1ccc(Cl)cc1)C1=Cc2ccccc2OC1 | 65.8% (active) |
| Cc1ccc(C(=O)/C=C/c2cn(CC(O)CN3CCOCC3)c3ccccc23)cc1 (configuration not stated) | 52.7% (active) |
| O=C1C=CC(=O)N1c1ccc(N2CCCCC2)cc1 | 68.2% (active) |
| CCNc1c(C(=O)O)ccc2c1C(=O)c1ccccc1C2=O | 39.5% |
| Cc1cc(C)cc(NS(=O)(=O)c2ccc(NC(=O)C3CCCCC3C(=O)O)cc2)c1 (configuration not stated) | 26.8% |
| O=C(CCc1nc2ccccc2s1)Nc1ccccc1 | 80.2% (active) |
| COc1ccc(-c2csc3ncnc(Oc4cccc5ccc(C)nc45)c23)cc1 | 71.4% (active) |
| O=C(N/N=C\c1cccc([N+](=O)[O-])c1O)C1COc2ccccc2O1 (configuration not stated) | 81.3% (active) |
| OC(CNCCC1C=Nc2ccccc21)Cn1c2ccc(Cl)cc2c2cc(Cl)ccc21 (configuration not stated) | 53.8% (active) |
| O=C1CSC(=S)N1c1cccc(O)c1 | 98.8% (active) |
| COc1cccc(OCc2ccc(C(=O)NCC3CCCO3)cc2)c1 (configuration not stated) | 48.8% |
| O=C(Nc1ccc(Cl)c(Cl)c1)Oc1ccc(NC(=O)c2ccco2)cc1 | 54.6% (active) |
| CC(C)(C)c1cc2cccnc2n1Cc1cccc(Cl)c1 | 52.5% (active) |
| CC(=O)N1CC[n+]2c(-c3ccc(Cl)cc3Cl)csc21 | 23.9% |
| C=CCNC(=O)/C(C#N)=C/c1c(C)nn(-c2ccccc2)c1Cl | 69.8% (active) |
| COc1ccc(NC(=O)CC2Sc3ncnn3C2=O)cc1 (configuration not stated) | 75.8% (active) |
| O=C(CN1CCSC1=NCc1ccccc1)c1ccc(Cl)c(Cl)c1 | 61% (active) |

| SMILES | inhibition |
| --- | --- |
| Cc1ccc(CN2CCN(/N=C/c3ccc(C(F)(F)F)cc3)CC2)c(C)c1 | 50.5% (active) |
| O=C(Nc1ccc(Nc2ccccc2)cc1)C(Cl)Cl | 76.3% (active) |
| Cc1ccc2oc(-c3ccc(NC(=O)c4cccnc4)cc3)nc2c1 | 46.7% |
| C/C(=C(\C#N)C(=O)NCc1ccccc1)N(C)C | 34.8% |
| O=C(c1ccco1)N1CCN(Cc2cn[nH]c2-c2cccc3ccccc23)CC1 | 26% |
| S=C1SCN(Cc2cccnc2)CN1Cc1cccnc1 | 89.2% (active) |
| COc1cccc(CN(C)CC(=O)Nc2cccc(S(N)(=O)=O)c2)c1OC | 32.5% |
| Clc1ccc2c(N/N=C/c3cccc(Br)c3)ccnc2c1 | 57% (active) |
| O=C1C2C(C(=O)N1/N=C/c1cc(Br)cc([N+](=O)[O-])c1O)C1C=CC2C12CC2 (configuration not stated) | 66.2% (active) |
| CCCCCC(=O)Nc1ccc2oc(-c3cccnc3)nc2c1 | 58.5% (active) |
| CN1C(=O)CSc2ccc(NC(=O)N3CCN(c4ccccn4)CC3)cc21 | 40.5% |
| CN(C)Cc1ccccc1Sc1ccccc1Br | 49% |
| COc1ccc(Nc2cc(C)c3ccc(O)cc3n2)cc1 | 98.1% (active) |
| CN(C#N)c1nc(Cl)nc(Nc2cccc(Cl)c2)n1 | 28.1% |
| COc1ccc(N=c2cc(-c3ccc(OC)cc3)oc3ccccc23)cc1 | 54.5% (active) |
| Cc1c(C)c2cc(Cl)c(O)c(CN3CCCCC3)c2oc1=O | 35.6% |
| CCc1ccc(OCCNC(=O)OCc2ccccc2)cc1 | 57.6% (active) |
| Nc1ccc(C(=O)Nc2nc3ccccc3s2)cc1 | 75.4% (active) |
| COC(=O)c1ccccc1SC1CC(=O)N(c2cccc(C)c2)C1=O (configuration not stated) | 37.6% |
| O=C1C=CCC(/C=C/c2ccccc2)O1 (configuration not stated) | 63% (active) |
| CCOC(=O)c1c(-c2cccs2)csc1NC(=O)C(C)(C)C | 44.8% |
| c1cc2c3c(cccc3c1)NC1(CCCCCC1)N2 | 19.9% |

| SMILES | inhibition |
| --- | --- |
| COC1=C(Nc2ccccc2)C(=O)c2ccccc2C1=O | 26.2% |
| CS(=O)(=O)N(CC(=O)Nc1ccccc1Sc1ccccc1)C1CCCCC1 | 19.4% |
| CCSc1nnc(-c2cnn(-c3ccccc3)c2-n2cccc2)n1C | 34.5% |
| Cc1cccc(C)c1NC(=O)CSc1nc2ccccc2c(=O)[nH]1 | 34.6% |
| C#CCCCCCCC#CCN(C)C | 33.6% |
| COc1ccc(-c2nc3c(c(=O)[nH]c(=O)n3Cc3ccccc3)n2C)cc1 | 41% |
| O=C(OCCN1CCCCC1)c1cc2ccccc2o1 | 18.4% |
| O=C1C(Cl)=C(N2CCN(c3ccccc3[N+](=O)[O-])CC2)C(=O)c2ccccc21 | 68.8% (active) |
| Nc1ccccc1-c1nc2ccccc2[nH]1 | 83% (active) |
| O=C(NCCCN1CCc2ccccc2C1)Nc1ccc(Br)cc1 | 43.3% |
| N#Cc1ccc(NC(=O)Nc2ccc(Cl)cc2)cc1 | 96.4% (active) |
| CCCCOC(=O)Oc1ccc2c(=O)c(Oc3cc(C)cc(C)c3)coc2c1 | 54.9% (active) |
| C=C(C)C(=O)Nc1cccc(C(C)=O)c1 | 38.2% |
| CCCCNCCOCCOc1ccc(Cl)cc1Br | 49% |
| O=C(Nc1ccon1)c1cc2ccccc2oc1=O | 30.9% |
| Oc1ccc2ccccc2c1CN1CCN(c2ccccc2)CC1 | 45.1% |
| COc1ccc(NC(=S)N(C(C)C)C2CCN(C(C)C)CC2)cc1Cl | 25.9% |
| O=C1/C(=C/c2cccnc2)SC(=S)N1C1CCS(=O)(=O)C1 (configuration not stated) | 32.4% |
| CCSc1nnc(NC(=O)c2ccc(C)o2)s1 | 59.5% (active) |
